Among all 290,000 compounds or so, about 27,000 (9.3%) were called active. The list comes from a sample in which actives are over-represented; it also holds similar structures and randomly drawn compounds. A number with no mark means an inactive call. No stated cut-off is given here; in the data, active means inhibition mostly above about 28% (no sharp cut-off); inactive means mostly below about 43%.

This experiment in a line: A qHTS for Small Molecule Inhibitors of Shiga Toxin. Further: 0% is about no effect. The conditions noted are these: Vero cells, Shiga toxin protein synthesis inhibition reporter; at 38.7 µM, stronger effect = higher value.
With `Cc1ccc(CS(=O)Cc2ccc(C(=O)N3CCOCC3)o2)cc1` (configuration not stated), the inhibition is -2.85%.

For `COc1ccccc1C(=O)NNC(=O)c1ccc(NC(=O)c2ccccc2)cc1`, the inhibition is -13.9%.

As to `Cc1c(CCC(=O)N[C@@H](CC(C)C)C(=O)O)c(=O)oc2c(C)c3oc4c(c3cc12)CCCC4`, the inhibition is -1.24%.

Regarding `Cc1nn(CC(=O)Nc2ccc3c(c2)nc(CN2CCCCC2)n3C)c(=O)c2ccccc12`, the inhibition was -8.7%.

Turning to `CC(=O)c1ccc(N2Cc3ccccc3C2)cc1`, the inhibition was 79.3% (active).

For the compound `CC(C)Oc1ccc(/C=C(\NC(=O)/C=C/c2ccco2)C(=O)NCCc2nc3ccccc3[nH]2)cc1`, the inhibition was 14.2%.

`CCc1ccc(NC(=O)NC(C)c2ccc3c(c2)OCO3)cc1` (configuration not stated): the inhibition was -6.59%.

Consider `O=S(=O)([N-]c1nc2ccccc2nc1-[n+]1ccc(Cc2ccccc2)cc1)c1ccc(Br)s1`, for which the inhibition was 47.8% (active).

For the compound `CCOC(=O)c1csc(NC(=O)Nc2cccc(OC)c2)n1`, the inhibition is -3.25%.

In the case of `Cc1ccccc1OCC(=O)NNC(=O)c1cc(S(=O)(=O)N(C)C)ccc1N1CCCC1`, the inhibition was -3.25%.

Consider `O=C(C1CCCN(S(=O)(=O)c2ccc([N+](=O)[O-])cc2)C1)N1CCCCC1` (configuration not stated), for which the inhibition was 2.21%.

As for `CCOC(=O)CNC(=O)CSc1ncccc1-c1nc2ccccc2[nH]1`, the inhibition was -7.03%.

As to `CC(C)n1c(=O)[nH]c2cc(C(=O)Nc3ccccc3)ccc21`, the inhibition is -20.3%.

With `CCOC(=O)N1CCN(Cc2nc(N)nc(Nc3ccc(C)cc3)n2)CC1`, the inhibition is 16.1%.

With `O=C(/C=C/c1ccco1)NC(=S)Nc1ccccc1Br`, the inhibition was 26.6%.

Consider `CCc1nnc(NS(=O)(=O)c2ccc(NC(=S)NC(=O)c3cccs3)cc2)s1`, for which the inhibition is -15.7%.

As to `COC(=O)C1CCN(C(=O)c2cc(=O)[nH]c3ccccc23)CC1`, the inhibition was -11.7%.

On to `O=C(Cc1ccc([N+](=O)[O-])cc1)Nc1ccc(C(=O)N2CCOCC2)cc1`, for which the inhibition was 7.91%.

On to `CCc1nnc(NC(=O)CCCSc2nc3ccccc3[nH]2)s1`, for which the inhibition was 13.8%.

As to `CO/N=C(\N)c1ccc([N+](=O)[O-])cc1`, the inhibition was -2.22%.

As for `O=C(NCc1ccccc1Cl)C1CCCN1S(=O)(=O)c1ccc(F)cc1` (configuration not stated), the inhibition is -12.5%.

In the case of `CCN1CCN(c2sc(S(C)(=O)=O)nc2S(=O)(=O)c2ccc(Cl)cc2)CC1`, the inhibition is -2.05%.

For the compound `Cc1ccc(C(=O)N/C(=C/c2cccs2)C(=O)NCC2CCCO2)cc1` (configuration not stated), the inhibition is 16.9%.

`Cc1ccc(-n2cc3ccc([N+](=O)[O-])cc3n2)cc1`: the inhibition was 57.1% (active).

For `CCOC(=O)C(C)n1cnc2c(nnn2-c2ccc(F)cc2)c1=O` (configuration not stated), the inhibition was 18.3%.

For `O=C(/C=C/c1ccc(Cl)cc1Cl)NCc1ccco1`, the inhibition was 94.1% (active).

`O=C(N/N=C/c1ccoc1)c1ccc(Cl)cc1Cl`: the inhibition is 68.7% (active).

As to `O=C(NCc1ccccc1)C(=O)NCC1OCCN1S(=O)(=O)c1ccc(Br)cc1` (configuration not stated), the inhibition was 3.85%.

On to `CN1CCN(C(=O)C(=O)c2cn(CC(=O)N3CCCC3)c3ccccc23)CC1`, for which the inhibition was -13%.

For the compound `COc1ccc(C(=O)N2CCCCC2C(=O)Nc2ccc(-n3nc(C)cc3C)cc2)o1` (configuration not stated), the inhibition was -7.96%.

Consider `CC(C)(C)SCCSC1=CC(=O)CC(c2ccccc2)C1` (configuration not stated), for which the inhibition was 75.7% (active).

Consider `COc1ccc(C=C(C#N)C#N)c(CSc2ccccn2)c1`, for which the inhibition is -2.53%.

Take `CC1(C(=O)N/N=C/c2cc3c(cc2Br)OCO3)CC1(Br)Br` (configuration not stated): the inhibition was -11.8%.

Turning to `O=C(O)c1ccc(N/N=C/c2cn(-c3ccccc3)nc2-c2cccs2)cc1`, the inhibition was 46.3%.

In the case of `COc1ccc(C(=O)COC(=O)CNC(=O)c2cccs2)cc1Br`, the inhibition is -12%.

Regarding `Cc1ccc(C(=O)NC2CCN(C(=O)Nc3ccccc3Cl)CC2)cc1`, the inhibition is -5.62%.

On to `CN1C(=O)/C(=C/C=C2\SCCN2C)OC1=S`, for which the inhibition is 70.4% (active).

With `O=C(Nc1ccc2c(c1)OCCO2)c1ccoc1`, the inhibition is 65.2% (active).

`COc1ccc(Cc2nc3ccc(C(=O)N4CCC(N(C)C)C4)cc3o2)cc1` (configuration not stated): the inhibition was 5%.

Turning to `CCOC(=O)N1CCC(N2Cc3cccc(C(=O)Nc4c(C)cccc4CC)c3C2=O)CC1`, the inhibition is 3.74%.

On to `COc1ccc(N2CC(C(=O)NCCS(=O)(=O)N3CCN(c4ccccc4)CC3)CC2=O)cc1` (configuration not stated), for which the inhibition is -3.67%.

Consider `O=C(CCCN1C(=O)/C(=C/c2cccs2)SC1=S)Nc1ccc(O)cc1`, for which the inhibition is 42.3%.

On to `COc1ccc(C)cc1NC(=O)CSc1nc(SC)ns1`, for which the inhibition is -10.7%.

Turning to `COc1ccc(NC(=O)N2CCC3(CC2)OCCO3)c(OC)c1`, the inhibition is 13.6%.

On to `Brc1ccc(-c2noc(-c3ccccc3)n2)o1`, for which the inhibition was 139% (active).

As to `Cc1ccc2nc(-c3ccc(Br)cc3)cn2c1`, the inhibition is 23.9% (active).

As to `CCc1cc(=O)oc2c(C)c(OCC(=O)NCCN3CCOCC3)ccc12`, the inhibition is -2.76%.

For `O=C(CCc1ccccc1)Nc1ncc([N+](=O)[O-])s1`, the inhibition was 85.8% (active).

Turning to `Cc1cc(NS(=O)(=O)c2ccc(NC(=S)NC(=O)c3ccc(F)cc3Cl)cc2)no1`, the inhibition is 16.8%.

With `COc1ccc(-n2cc(-c3ccccc3)c3c(=S)nc[nH]c32)cc1`, the inhibition is -14.3%.

In the case of `COC(=O)CSc1nc(C)c2ccc(OC)cc2n1`, the inhibition is 44.6% (active).

Turning to `S=C(Nc1ccc2c(c1)OCO2)N1CCCC1`, the inhibition was 87.4% (active).

In the case of `O=C(Nc1cccc(Cl)c1N1CCOCC1)c1cccnc1`, the inhibition is -2.36%.

As for `COC(=O)c1ccc2c(=O)n(CCN3CCOCC3)c(SCC(=O)Nc3cccc(OC)c3)nc2c1`, the inhibition is -7.42%.

As for `CCc1ccc(N2CC(O)=C(c3nc4ccccc4c(=O)[nH]3)C2=N)cc1`, the inhibition is 23.1%.

Turning to `CC(=O)Nc1ccc(CC#N)cc1`, the inhibition is -1.48%.

For the compound `CCOC(=O)c1ccc(-c2ccc(C(=O)Nc3cccnc3)o2)cc1`, the inhibition is 73.3% (active).

Consider `O=C(O)C1=NN(c2c(F)c(F)cc(F)c2F)C(=O)CC1`, for which the inhibition is -10.3%.

`CCn1c(C)c(C)c2cc(C(=O)N3CCN(c4cccc(C)c4C)CC3)ccc21`: the inhibition was -9.52%.

As to `Cc1nonc1NC(=O)CSc1nc2ccccc2cc1C#N`, the inhibition is 41.1%.

With `O=C(NCCCN1CCOCC1)C1CCCN(S(=O)(=O)N2CCCCC2)C1` (configuration not stated), the inhibition is -9.17%.

As for `CCOc1cc(/C=C/c2nc3ccccc3c(=O)[nH]2)cc(Br)c1OC`, the inhibition was 31.4%.

For the compound `CCOc1ccccc1Nc1ccc2nonc2c1[N+](=O)[O-]`, the inhibition was -7.22%.

For `O=C(O)CC(CC(=O)N1CCOCC1)c1ccccc1` (configuration not stated), the inhibition is -6.69%.

With `N#Cc1ccc(N2Cc3ccccc3/C2=N/C(=O)Nc2ccc(Cl)cc2)cc1`, the inhibition was 24.7%.

As to `CCOC(=O)C1CCN(Cc2c(C(=O)N3CCOCC3)nc3c(C)cccn23)CC1`, the inhibition is -32.7%.

As for `Cc1cnc(C)c(N2CCN(C(=O)C3CCC(=O)N(CCc4cccc(F)c4)C3)CC2)n1` (configuration not stated), the inhibition was 0.443%.

Turning to `CCCn1cc(S(=O)(=O)c2ccc(C)cc2)c(=O)c2cc(OCC)ccc21`, the inhibition was 3.51%.

As for `O=C(CN1C(=O)CSC1=O)N1CCCC(Nc2ccc(F)cc2)C1` (configuration not stated), the inhibition was 0.485%.

As to `Cc1cc(C)n(CCNS(=O)(=O)c2ccc(Cl)cc2)n1`, the inhibition is -3.35%.

On to `C[C@@H]1CC[C@@]2(OC1)O[C@H]1C[C@H]3[C@@H]4CC=C5C[C@@H](O)[C@H](O)C[C@]5(C)C4CC[C@]3(C)[C@H]1[C@@H]2C` (some centres not stated), for which the inhibition was -6.76%.

Consider `O=C(NCCCN1CCOCC1)c1cc(-c2cccc(O)c2)on1`, for which the inhibition is 23.1%.

For the compound `Cc1n[nH]c(=O)c2c1nnn2Cc1ccc(F)cc1`, the inhibition is 14.5%.

Regarding `Cc1cc(C(=O)COC(=O)C2CC2)c(C)n1-c1ccc(F)cc1`, the inhibition is 52.6% (active).

As for `CC(=O)N1c2ccc(S(=O)(=O)N3CCCC(C(=O)NCc4ccc(Cl)cc4)C3)cc2CC1C` (configuration not stated), the inhibition was 8.69%.

On to `COc1ccccc1N1CCN(C(=O)c2cc(-c3ccc(Cl)c(Cl)c3)on2)CC1`, for which the inhibition is 0.847%.

Turning to `COc1ccccc1OCc1nnc(SCC(N)=O)n1-c1ccccc1`, the inhibition is 7.34%.

On to `Cc1ccc(NC(=S)N2CCCC(c3ccccc3)=N2)cc1`, for which the inhibition was -2.73%.

Turning to `COc1ccc(-c2nc(CS(=O)(=O)CC(=O)NCc3cccc(Br)c3)c(C)o2)cc1`, the inhibition was 4.36%.

For `O=c1c(-c2ccc(Cl)cc2)[n+]([O-])c2ccccc2n1OCc1nc2ccccc2[nH]1`, the inhibition is 59.6% (active).

Regarding `Cc1ccc(OCCOCCOc2ccc(Br)cc2/C=N\NC(=O)c2ccncc2)cc1`, the inhibition is -5.78%.

Consider `CCN(CC(=O)Nc1ccc(C)c(S(=O)(=O)N(C)C)c1)Cc1ccccc1`, for which the inhibition is 12.4%.

For the compound `CC(C)n1c(COc2ccccc2)nc2ccccc21`, the inhibition is -5.6%.

With `Cc1nc(N2CCOCC2)c2c(C)c(C(=O)Nc3ccc(C(F)(F)F)cc3)sc2n1`, the inhibition is -15.2%.

With `CCCOc1cccc(C(=O)NCCCNC(=O)c2cccnc2)c1`, the inhibition was -9.24%.

With `O=C(Cc1ccc(F)cc1)N/N=C/c1ccc2c(c1)OCO2`, the inhibition was 42.2%.

On to `CCOC(=O)N1CCN(C(=O)CNC(=O)Cc2ccc(Cl)cc2)CC1`, for which the inhibition was -2.93%.

`CCC(C)(C)NC(=O)CN(C(=O)CCC(=O)Nc1nccs1)c1ccc2c(c1)OCO2`: the inhibition was -6.38%.

On to `COc1cccc(C(=O)Nc2ccc(NC(=O)c3ccco3)cn2)c1`, for which the inhibition is 124% (active).

As for `Cc1c(CCC(=O)O)c(=O)oc2c(C)c(OCc3ccccc3Cl)ccc12`, the inhibition is -3.03%.

Take `O=C(CSc1nc2ccccc2s1)Nc1ccc(C(=O)O)cc1`: the inhibition was -1.35%.

On to `CC(C)C[C@H](NC(=O)C1CC(=O)N(c2ccc3c(c2)OCCO3)C1)C(=O)NC1CCCC1` (some centres not stated), for which the inhibition is -4.71%.

The record behind these values is PubChem BioAssay AID2315 (National Center for Advancing Translational Sciences (NCATS), 2010).
